SMN2 splice up = enhancers of SMN2 splice variant expression | HEK293 SMN2-luciferase splicing reporter, luminescence, 30-36 h | 2.8% of 210,000 active | AID 1458 | Potency, µM (top dose mostly 46.1 µM), for inactives: at the top dose activity change, positive = activation, usual class: activators; note: % of control where 0% means no effect; nearly all actives have a fitted effect of over 55% in size
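HEK293 cells carry an SMN2 minigene-luciferase reporter in which exon 7 inclusion puts luciferase in frame. Cells were seeded at 2000 cells/well, attached for 10-12 hours, then exposed to compounds for 30-36 hours at 37C before ONE-Glo luminescence.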
NPC1 prom act = activates the NPC1 promoter; 2.4% of 320,000 active; Huh7 NPC1 promoter luciferase reporter, 24 h; Potency, µM (titrated, usually from 9.22 µM), without a hit: at the highest dose activation, most hits filed as activators; note: % of control where 0% means no effect; nearly all actives have a fitted effect of over 60% in size
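In 1536-well qHTS, Huh7 cells harboring an NPC1 promoter–luciferase construct received compound for 24 h; activation was quantified by luminescence following luciferase reagent addition.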
Rab9 prom act = activates the Rab9 promoter; Huh7 Rab9 promoter-luciferase reporter, luminescence, 24 h; Potency, µM (doses to about 9.22 µM), without a hit: at the highest dose activation, negative = inhibition, actives largely listed as activators; 2.8% of 320,000 active; AID 485297; note: % of control where 0% means no effect; nearly all actives have a fitted effect of over 60% in size
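Huh7 cells stably carrying Rab9 promoter–luciferase reporter, plated 1500 cells/well, compound added after 2 h and incubated 24 h at 37 °C; luciferase luminescence then read after 10 min with detection reagent.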
ELG1 genotox = inducers of genotoxicity in HEK293T ELG1-luciferase cells; Potency, µM (series often up to 46 µM), without a hit: at the top dose activity change, positive = activation, actives largely listed as activators; HEK293T ELG1-luciferase reporter, luminescence, 16 h; 1.3% of 330,000 active; AID 504466; note: % of control where 0% means no effect; nearly all actives have a fitted effect of over 60% in size
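Luminescence read-out: rising ELG1-luciferase signal, reflecting elevated ELG1 protein under genetic stress, flags genotoxic compounds. Cells were treated for 16 hr at 37 °C before ONE-Glo detection.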
KinaseGlo FLuc = counter-screen: inhibitors of Kinase-Glo firefly luciferase. Kinase-Glo luciferase, ATP luminescence, 8 min. Q27757. 0.28% of 200,000 active. Potency, µM (top dose mostly 38.3 µM), for the others: top-dose activity change, negative = inhibition, usual class: inhibitors. AID 1379; note: % is set by controls: 0 for no effect and ±100 for the full control effect; nearly all actives have a fitted effect of over 60% in size
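Compound is pinned into ATP-containing buffer (10 uM ATP, imidazole pH 7.2, 7 mM MgCl2). Kinase-Glo luciferase reagent is then added. Light output is recorded following an 8-min room-temperature incubation.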
FLuc counter = counter-screen for miR-21 project: firefly luciferase inhibitors or activators. 6.9% of 360,000 active. AID 588342. purified FLuc, Km substrates, luminescence inhibition. Potency, µM (doses to about 57.5 µM), inactives show top-dose activity change, negative = inhibition, usual class: inhibitors. P08659;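 note: plate controls were vehicle for no effect and reference inhibitor for full effect; nearly all actives have a fitted effect of over 55% in size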
Target sequence (P08659 whole entry, looked up): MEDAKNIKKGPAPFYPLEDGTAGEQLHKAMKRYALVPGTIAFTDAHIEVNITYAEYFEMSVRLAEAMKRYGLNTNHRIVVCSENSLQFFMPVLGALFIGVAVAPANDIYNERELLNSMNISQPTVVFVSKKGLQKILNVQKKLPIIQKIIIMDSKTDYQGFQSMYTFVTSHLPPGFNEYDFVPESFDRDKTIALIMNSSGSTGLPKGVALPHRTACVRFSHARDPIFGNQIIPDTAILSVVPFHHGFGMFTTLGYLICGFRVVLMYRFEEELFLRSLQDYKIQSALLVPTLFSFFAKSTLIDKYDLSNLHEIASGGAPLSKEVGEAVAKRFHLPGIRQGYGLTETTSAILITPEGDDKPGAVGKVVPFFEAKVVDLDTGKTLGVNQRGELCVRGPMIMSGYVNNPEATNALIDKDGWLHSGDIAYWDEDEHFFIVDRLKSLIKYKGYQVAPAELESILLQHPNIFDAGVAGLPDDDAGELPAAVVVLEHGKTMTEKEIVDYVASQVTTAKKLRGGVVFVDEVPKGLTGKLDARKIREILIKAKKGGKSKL
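Biochemical qHTS of compounds, final roughly 60 µM downward over six points, against 10 nM purified firefly luciferase using Km concentrations of substrates (10 uM D-luciferin, 10 uM ATP) in Tris acetate pH 7.5 buffer; luminescence output.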
Numbers without * were called inactive; ? = inconclusive; · = not tested or not shown; [ ] = another dose, or the depositor's remark. Hits are enriched below; roughly 7.4% of the tested compounds scored in any of these assays. Calls come from the whole dose curve; as a rule, active = well fitted curve in the direction sought with a large enough effect; inconclusive = small, poorly fitted or top-dose-only effect, or another doubt; inactive = no such curve, though single readings can be large; an effect the other way counts as inactive or inconclusive. Potency is the fitted concentration of half-maximal effect.

SMILES	SMN2 splice up	NPC1 prom act	Rab9 prom act	ELG1 genotox	KinaseGlo FLuc	FLuc counter
CC(C)CC(=O)Nc1ccc(C(=O)COC(=O)C2CCC2)cc1	·	-5.4%	-5.9%	9.8%	·	8.49µM*
Cc1nnc(NC(=O)CSc2n[nH]c(-c3ccccc3C)n2)s1	·	0.6%	-11.5%	3.7%	·	-1.2%
CCOc1ccc(/C=N/NC(=O)c2ccoc2C)cc1OC	·	?	3.55µM*	18.3µM*	·	?
COc1ccc(-n2nnnc2SCC(=O)NCCc2ccccc2)cc1	-7.9%	·	·	·	·	-2.0%
Oc1ccc2ccccc2c1/C=N/Nc1nnc(-c2ncc[nH]2)c2ccccc12	-115.6%	-17.8%	-29.6%	17.3%	-5.8%	3.38µM*
CC(=O)Nc1ccc(NC(=O)C(C)Sc2n[nH]c(-c3ccc(C)cc3)n2)cc1 (stereo not given)	·	12.9%	?	2.8%	·	23.9µM*
Cc1ccc(-c2cn3ccc(C)cc3n2)cc1	0.251µM*	·	·	·	·	0.151µM*
O=C(Nc1nnc(C2CC2)s1)C1COc2ccccc2O1 (stereo not given)	5.62µM*	2.82µM*	0.891µM*	4.11µM*	-14.0%	10.7µM*
COc1ccc(-c2csc3nc(C)nc(N4CCCCC4)c23)cc1OC	-22.2%	-2.0%	0.6%	-7.5%	0.9%	-17.6%
CC(C)(C)c1csc(NC(=O)C2COc3ccccc3O2)n1 (stereo not given)	·	?	?	?	·	15.1µM*
CCNC(=O)NC(=O)COC(=O)CCCSc1nc2ccccc2[nH]1	-4.8%	5.2%	14.6%	0.3%	-1.2%	-24.1%
COc1ccccc1/C=C(\C#N)C(=O)c1cccn1C	·	-5.5%	2.3%	-0.2%	·	10.7µM*
c1ccc(NCc2nc(-c3ccccc3)no2)cc1	?	?	?	23.1µM*	-5.2%	16.9µM*
CC(=O)N[C@@H]1C(O)OC(CO)C(O)C1O (stereo not given in full)	-7.9%	·	·	·	-3.6%	·
Cc1ccc(OCCn2c(=O)n(C)c3ccccc32)cc1	·	3.16µM*	2.82µM*	?	-6.4%	10.7µM*
O=C(/C=C/Nc1ccc(Br)cn1)c1cccc(OC(F)F)c1	·	2.82µM*	2.24µM*	?	·	2.69µM*
COc1ccc(-c2cc(C(=O)Nc3cccnc3)no2)cc1OC	2.9%	2.24µM*	?	?	·	19µM*
COc1ccccc1OCC(=O)Nc1ccc(-c2nnc(-c3ccco3)o2)cc1	5.62µM*	10.3%	21.2%	3.8%	-4.1%	0.7%
O=C(N/N=C/c1ccc([N+](=O)[O-])o1)c1cc(-c2ccncc2)nc2ccccc12	-21.9%	-18.2%	-16.5%	-5.6%	-11.2%	?
CC(=O)O/N=C(\N)c1ccc(-c2csnn2)cc1	·	16.7%	25.9%	?	·	?
O=C(O)c1ccccc1SCc1cn2cc(Br)ccc2n1	?	?	?	?	0.0%	9.53µM*
CSc1cccc2sc(NC(=O)C3=COCCO3)nc12	·	19.9%	27.9%	13.3%	·	-14.4%
Cc1c(C(=O)OCC(C)(C)CN(C)C)oc2ccccc12	7.5%	4.5%	-1.2%	?	2.7%	19µM*
COc1ccccc1NC(=S)N1CCN(c2nc(-c3ccccc3)cs2)CC1	·	-4.2%	-4.2%	-4.1%	-1.2%	-5.5%
COc1cc([N+](=O)[O-])ccc1NC(=O)Nn1cnnc1	·	-5.8%	7.0%	3.6%	·	0.9%
SMILES	SMN2 splice up	NPC1 prom act	Rab9 prom act	ELG1 genotox	KinaseGlo FLuc	FLuc counter
Cc1ccc(N2CCN(c3ccc(NC(=O)CCC(=O)O)cc3)CC2)cc1	4.3%	3.3%	0.2%	1.6%	-1.5%	-13.6%
CCc1ccc(NC(=O)c2cc(-c3ccc(OC)cc3)on2)cc1	-7.5%	1.0%	27.9%	0.0%	2.7%	0.3%
CCCN1Cc2cccc(C(=O)Nc3cc(C)cc(C)c3)c2C1=O	2.2%	·	·	·	·	-7.8%
c1ccc(-n2ncc3c(NCCN4CCOCC4)ncnc32)cc1	·	?	10.8%	13µM*	-8.3%	?
CNc1ncnc2ccc(-c3ccccc3OC)cc12	16.1%	·	·	·	-4.8%	·
COc1cc(/C=N/NC(=O)c2cc(-c3cccs3)nc3ccccc23)ccc1O	·	-2.1%	-0.7%	-1.2%	·	6.75µM*
COc1ccc(NC(=O)CCCn2cc([N+](=O)[O-])cn2)cc1	-21.9%	-0.3%	-0.3%	-2.8%	1.4%	-2.5%
CCc1ccccc1NC(=O)c1ccc(-c2csc(C)n2)cc1	·	3.55µM*	?	?	·	?
COc1cccc(/C=N/NC(=O)C(=O)N2CCCC2)c1O	-47.9%	7.1%	11.0%	?	?	15.1µM*
CCOc1ccc(NC(=O)COC(=O)CCC(=O)c2cccs2)cc1	·	1.7%	1.3%	-0.8%	·	?
CCc1ccc(NC(=S)NCc2cccnc2)cc1	·	-1.1%	10.7%	-1.0%	·	-14.0%
CCN(CC)S(=O)(=O)c1cccc(C(=O)OCC(=O)c2ccc3c(c2)OCCO3)c1	-38.1%	-2.0%	1.4%	-1.2%	-2.6%	0.536µM*
CC1(C)CC(=O)c2sc(NC(=O)c3cccs3)nc2C1	2.24µM*	?	0.501µM*	?	?	0.757µM*
Cc1cc(C)c2nc(N3CCC(C(=O)NCCCN4CC(C)CC(C)C4)CC3)sc2c1 (stereo not given)	-33.7%	4.4%	26.1%	15.0%	-0.3%	?
CC1COC(Cn2c3ccccc3c3ccccc32)O1 (stereo not given)	·	1.8%	0.0%	-2.8%	·	-14.8%
C/C(=N\O)c1ccc2c3ccccc3n(C)c2c1	39.7%	?	?	?	-0.9%	19µM*
Cc1ccc(N(Cc2ccccc2)C(=O)c2cc(S(=O)(=O)N3CCOCC3)ccc2Cl)cc1	·	-3.6%	-4.1%	?	·	?
CCc1ccc(NC(=O)c2ccc3c(c2)N(Cc2ccc(C)cc2)CCS3)cc1	25.1µM*	·	·	·	·	?
O=C(CN1C(=O)COc2ccccc2C1=O)c1ccc2c(c1)OCCO2	·	-4.0%	-3.2%	5.4%	·	6.75µM*
CNC(=O)Nc1ccc2nc(C)oc2c1	·	-7.3%	-9.2%	-0.3%	·	2.7%
O=C(Nc1ccc2oc(-c3cccnc3)nc2c1)c1ccccc1F	5.2%	·	·	·	·	?
COc1ccc(-c2cc(-c3ccccc3)c(C#N)c(S(C)=O)n2)cc1 (stereo not given)	-26.3%	-3.9%	-18.5%	-3.7%	-4.0%	-0.2%
CCc1cc(C(=O)N2CCCC(CNC(=O)c3ccc(-c4ccccc4)cc3)C2)no1 (stereo not given)	·	-3.5%	27.2%	-4.7%	·	12µM*

Compound activity deposited in PubChem by National Center for Advancing Translational Sciences (NCATS).
